Assay [1] can be described thus: compound effects on lung adenocarcinoma cell viability – A549, calcein-AM fluorescence, 48 h, basal, profiling panel (AID 1162). To be noted: higher = more signal.
Assay [2] is described as follows: compound effects on differentiated 3T3-L1 adipocyte viability – cell-based, 3T3-L1 adipocytes, calcein-AM fluorescence, 48 h, basal, profiling panel (AID 1163). To be noted: 3T3-L1 adipocytes viability, higher = more signal.
Assay [3] is described as follows: compound effects on hepatocellular carcinoma cell viability – HepG2, calcein-AM fluorescence, 48 h, basal, profiling panel (AID 1164). To be noted: higher = more signal.
The nature of assay [4]: compound effects on multiple myeloma cell viability – MM1S, calcein-AM fluorescence, 48 h, basal, profiling panel (AID 1165).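 Also: viability of MM1S multiple myeloma cells under basal unstimulated conditions.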 To be noted: higher = more signal.
Assay [5] in a line: calcein-AM signal in unstimulated myeloma cells – cell-based, calcein-AM fluorescence, 48 h, PK04 Diversity Set, profiling panel (AID 1166).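 Also: cells grown under basal conditions without added stimulus.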 As to conditions: RPMI8226 myeloma viability, higher = more signal.
Assay [6] is described as follows: JC-1 mitochondrial signal, unstimulated HepG2 cells – cell-based, JC-1 fluorescence, 24 h, 100 nL compound, profiling panel (AID 1167). As to conditions: HepG2 mitochondrial potential, higher = more signal.
The nature of assay [7]: JC-1 mitochondrial signal, unstimulated adipocytes – cell-based, JC-1 fluorescence, 3T3-L1 adipocytes, 24 h, 100 nL compound, profiling panel (AID 1168). As to conditions: JC-1 mitochondrial fluorescence, higher = more signal, called active from +8 up or from −8 down.
Assay [8] in a line: JC-1 mitochondrial signal, unstimulated myeloma cells – cell-based, JC-1 fluorescence, RPMI8226, 24 h, 100 nL compound, profiling panel (AID 1169). To be noted: JC-1 mitochondrial potential fluorescence, higher = more signal.
The nature of assay [9]: JC-1 mitochondrial signal, unstimulated MM1S myeloma – cell-based, JC-1 fluorescence, 24 h, 100 nL compound, profiling panel (AID 1170). As to conditions: MM1S mitochondrial potential, higher = more signal.
A short description of assay [10]: resazurin metabolic signal in A549 cells – cell-based, resazurin fluorescence, 24 h, PK04 Diversity Set, profiling panel (AID 1171). To be noted: A549 viability, higher = more signal, called active from +8 up or from −8 down. (In general: The colour change of resazurin is a common sign of viable cells or microbes.)

Active and inactive are the calls of the source.

For 14 compounds, z-score results are on record in PubChem BioAssay.
Also: test concentration not given here.

`O=C(CS)NCCCCCNC(=O)[C@@H]1C[C@@H]2C(=O)N3CCC[C@H]3C(=O)N2[C@@H]1c1ccc(O)cc1`: the z-score in [1] is 0.644; in [2], -0.239; in assay [3], 0.413; in assay [4], -0.96; in assay [5] it was 0.125; in [6], -0.264. Moreover, the z-score in assay [7] is -0.155 (inactive); in assay [8] it was -0.282; in [9], 0.684; in assay [10], -0.284 (inactive).

For the compound `CCOC(=O)C[C@H]1[C@H](OC(=O)c2ccccc2-c2ccccc2)[C@@H](NC(=O)c2ccccc2)c2cc(OCCCO)ccc2N1C(=O)Cc1ccc(OC)cc1`, the z-score in assay [1] was 1.29; in assay [2], 0.182; in assay [3] it was 0.144; in assay [4] it was -0.128; in assay [5], 0.206; in assay [6], 1.02. The z-score in assay [7] is -0.387 (inactive); in [8] it was -1.04; in assay [9], 0.277; in assay [10], 0.995 (inactive).

Regarding `CCN(CC)c1ccc(N2CC=CC34O[C@@H]5/C=C\CCCOC(=O)C5[C@H]3C(=O)N(CCCCCO)[C@@H]4C2=O)cc1` (stereo not given in full), the z-score in [1] was 0.147; in assay [2], 0.184; in assay [3], 0.481; in [4], -0.459; in assay [5] it was -0.711; in [6], -0.589. Further, the z-score in [7] is -0.267 (inactive); in assay [8], 0.0223; in assay [9], 0.515; in assay [10] it was 0.0257 (inactive).

For `COCCOC(=O)N1C(=O)[C@@]2(c3ccccc31)[C@H](c1ccccc1OCCO)N1[C@H](c3ccccc3)[C@H](c3ccccc3)OC(=O)[C@H]1[C@@H]2C(=O)N1CCc2cc(OC)c(OC)cc2C1`, the z-score was -0.322 in [1]; 1.09 in assay [2]; -0.628 in assay [3]; -1.87 in assay [4]; -1.49 in assay [5]; 0.822 in assay [6]. The z-score in [7] is 0.977 (inactive); in assay [8] it was -0.337; in [9] it was -0.582; in assay [10], -0.395 (inactive).

In the case of `CN(C)C(=O)[C@]1(Cc2ccccc2N=[N+]=[N-])N=C(c2ccc(OCCCO)cc2)O[C@@H]1c1ccccc1CN=[N+]=[N-]`, the z-score in [1] was -0.409; in assay [2] it was 1.01; in assay [3] it was -0.386; in [4], -2.39; in assay [5] it was -3.03; in assay [6], 0.38. In addition, the z-score is -0.286 (inactive) in [7], -0.992 in [8], -1.09 in assay [9] and 1.59 (inactive) in [10].

Consider `C=C(C)[C@@H]1CC=C(C(O)C2C=CC3C(=O)N(C4CCCCC4)C(=O)C3N2Nc2ccc(OC)cc2)CC1` (stereo not given in full), for which the z-score is -0.447 in assay [1]; -1.46 in [2]; 0.319 in assay [3]; 0.0801 in assay [4]; -0.0663 in [5]; -0.227 in assay [6]. Moreover, the z-score in assay [7] is -0.836 (inactive); in assay [8] it was -0.393; in assay [9] it was -1.4; in [10] it was 0.784 (inactive).

Consider `C[N+](C)(C)CCCCNC(=O)[C@H]1C[C@H]2C(=O)NCC(=O)N2[C@H]1c1ccc(O)cc1`, for which the z-score in assay [1] is -0.143; in assay [2], -0.811; in assay [3], 0.658; in assay [4] it was 0.519; in assay [5] it was 0.124; in assay [6], 0.227. The z-score in assay [7] is -0.12 (inactive); in assay [8], -0.797; in assay [9], -0.988; in [10], -1.02 (inactive).

Consider `NC(=O)[C@@H]1[C@H]2C(=O)O[C@H](c3ccccc3)[C@H](c3ccccc3)N2[C@H](c2ccccc2OCCO)[C@@]12C(=O)Nc1ccc(C#CCCO)cc12`, for which the z-score is 0.888 in [1]; 1.27 in assay [2]; 0.133 in assay [3]; 0.448 in assay [4]; -3.68 in assay [5]; -0.945 in [6]. Further, the z-score in [7] was 0.783 (inactive); in assay [8] it was -1.11; in assay [9] it was 0.068; in assay [10] it was 0.461 (inactive).

For `CO[C@H]1O[C@H](CO)[C@@H](OC(=O)Nc2ccc(C(F)(F)F)cc2)[C@H](OC(=O)Nc2ccccc2)[C@H]1OC(=O)Nc1ccccc1`, the z-score in assay [1] is -3.56; in assay [2], 1.96; in [3], -5.2; in [4], -3.39; in [5], -4.45; in assay [6], -1.93. For the same compound, the z-score in assay [7] is 0.575 (inactive); in assay [8], -1.27; in assay [9], -1.45; in assay [10], -6.31 (inactive).

`C=CCN1C(=O)[C@@]2(O[C@@H](CCO)[C@H]([Si](C)(C)c3ccc(OC)cc3)[C@H]2C)c2cc(NC(=O)[C@H](C)O)ccc21`: the z-score in [1] was 0.174; in assay [2] it was 0.178; in [3] it was -2.92; in [4], -2.69; in assay [5] it was -4.41; in assay [6], 1.89. For the same compound, the z-score in [7] was 0.18 (inactive); in [8] it was -0.872; in assay [9], -1.09; in [10] it was -2.25 (inactive).

With `COc1cccc(C)c1NC(=O)O[C@H]1[C@H](OC(=O)Nc2ccccc2)[C@H](OC(=O)Nc2ccccc2)[C@@H](OC)O[C@@H]1CO`, the z-score is -1.09 in [1]; 0.93 in assay [2]; -1.1 in assay [3]; -2.53 in assay [4]; -2.81 in assay [5]; 0.321 in assay [6]. The z-score in assay [7] was 0.306 (inactive); in assay [8], -1.1; in assay [9], 0.268; in assay [10] it was -2.57 (inactive).

With `CC(C)c1ccc(NN2C(C(O)c3ccccn3)C=CC3C(=O)N(c4ccccc4)C(=O)C32)cc1` (stereo not given), the z-score in [1] is -0.381; in assay [2], -0.696; in assay [3] it was -0.293; in assay [4], 0.741; in [5] it was -0.712; in [6], -0.357. Besides, the z-score in assay [7] is -1.17 (inactive); in assay [8] it was -0.597; in [9], -0.729; in assay [10], -0.943 (inactive).

Regarding `COC(=O)C(CC#Cc1ccc2c(c1)[C@]1(C(=O)N2)[C@H](C(=O)N2CCc3cc(OC)c(OC)cc3C2)[C@H]2C(=O)O[C@H](c3ccccc3)[C@H](c3ccccc3)N2[C@@H]1c1ccc(O)cc1)C(=O)OC`, the z-score in [1] is -0.703; in [2], 1.08; in [3], 0.613; in assay [4] it was -0.993; in assay [5], -3.27; in [6] it was -1.81. Moreover, the z-score in assay [7] was 0.604 (inactive); in assay [8], -0.606; in assay [9], 0.567; in [10], -0.216 (inactive).

As for `[N-]=[N+]=NCc1ccccc1[C@H]1OC(c2ccc(OCCCO)cc2)=N[C@@]1(Cc1ccccc1N=[N+]=[N-])C(=O)N1CCCCC1`, the z-score was -0.457 in [1]; -0.5 in assay [2]; -0.536 in [3]; -2.14 in assay [4]; -2.79 in [5]; 1.06 in [6]. Besides, the z-score in assay [7] was 0.0871 (inactive); in assay [8] it was -0.978; in assay [9], -1.76; in [10], -0.409 (inactive).
